The source of these data is PubChem BioAssay AID602449 (Sanford-Burnham Center for Chemical Genomics, 2012).

The whole screen tested about 360,000 compounds, of which about 5,000 (1.4%) were called active. Only a selection was taken, and actives are over-represented in it overall. A number with no mark means an inactive call.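 The calls were made as follows: active = inhibition of 50% or more, scaled per plate between neutral and stimulator controls; inactive = the rest.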

The test in a line: mitochondrial permeability transition pore inhibitors, primary screen, biochemical, isolated mouse mitochondria, absorbance (AID 602449).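 Also: 0% = DMSO wells given calcium and 100% = 1 mM EGTA wells.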 The note with it: Ca2+ swelling absorbance, 30 min, at 10 µM, active compounds read high.
In the case of `CCC(C(=O)OC)n1cnc2scc(-c3ccc(C)cc3)c2c1=O` (stereo unspecified), the inhibition was 0.8%.

In the case of `CC(C)(C)c1ccc(CCC2OCC(CN3CCOCC3)O2)cc1` (stereo unspecified), the inhibition is 3.3%.

As for `CC(=O)N1c2ccc(S(=O)(=O)N3CCCC(C(=O)Nc4ccc(C)cc4C)C3)cc2CC1C` (stereo unspecified), the inhibition is 0.4%.

Consider `O=[N+]([O-])c1cc(Br)c(O)c(/C=N/Nc2nc3ccccc3s2)c1`, for which the inhibition is 82.3% (active).

As for `CCCNC(=O)NCc1ccc(N2CCCC2=O)cc1`, the inhibition was 2.2%.

For `CCOc1ccc(S(=O)(=O)N2CCC(C(=O)NCc3ccccn3)CC2)cc1Cl`, the inhibition is -0.8%.

As for `CN1CCN(CCCCOc2cccc3ccccc23)CC1`, the inhibition is -0.6%.

For `O=C(NNc1c2ccccc2nc2ccccc12)c1cc2ccccc2cc1O`, the inhibition was 104% (active).

For the compound `COc1cc(CC(=O)Nc2nc(-c3ccc(F)c(F)c3)cs2)cc(OC)c1OC`, the inhibition was 105% (active).

On to `O=C(N/N=C/c1ccc(O)c(O)c1)C1c2ccccc2Oc2ccccc21`, for which the inhibition was 104% (active).

In the case of `Cc1ccc(SCCSc2ncccn2)cc1`, the inhibition is 1.5%.

For `O=C(O)/C=C/c1ccc(S(=O)(=O)N2CCCCCC2)cc1`, the inhibition is -1.1%.

`Cc1nc2c(OCc3ccc(Cl)cc3)cccn2c1N(C)Cc1cccs1`: the inhibition was 79.6% (active).

With `C/C(=N\Nc1nc2ccccc2[nH]1)c1cccs1`, the inhibition was 1.1%.

In the case of `Cc1ccc(NC(=O)CN(C)CC(=O)Nc2cccc(F)c2)cc1[N+](=O)[O-]`, the inhibition was 97.2% (active).

As to `COc1ccc(S(=O)(=O)NNC(=O)Nc2ccc(C)cc2)c(OC)c1`, the inhibition is -0.8%.

As for `CCOC(=O)N1CCN(C(=O)Cc2ccc(-n3c(=S)[nH]c4ccccc4c3=O)cc2)CC1`, the inhibition is -1.2%.

Regarding `CC(NC(=S)Nc1ccccc1)C1COc2ccccc2O1` (stereo unspecified), the inhibition is 83.4% (active).

Consider `Cc1c(NC(=S)Nc2ccccc2)c(=O)n(-c2ccccc2)n1C`, for which the inhibition is 0.8%.

With `Cc1ccc(CNC(=O)[C@@H](NC(=O)Cc2ccccc2)C(C)C)cc1`, the inhibition is 0.5%.

For the compound `CS(=O)(=O)N(Cc1ccccc1)c1ccc(C(=O)NN=C2CCCCCC2)cc1`, the inhibition is 0.9%.

Turning to `O=C(COc1ccc(S(=O)(=O)N2CCOCC2)cc1Cl)N1CCOCC1`, the inhibition is 0.5%.

As to `O=C(CCC(=O)N1CCN(S(=O)(=O)c2ccc(Cl)cc2)CC1)NCc1cccc(C(F)(F)F)c1`, the inhibition is -2.6%.

Turning to `CCCc1nc2c(c(=O)c3ccccc3n2C)c(=O)n1C1CCCCCC1`, the inhibition was 77.9% (active).

Turning to `N=c1n(Cc2ccc(Cl)cc2)c2ccccc2n1CC(O)c1ccco1` (stereo unspecified), the inhibition was 83.7% (active).

As to `COc1ccc(CCNS(=O)(=O)c2cn(C)nc2C)cc1`, the inhibition is -0.3%.

As to `CCCCN1C(N)=NC[C@@H]1Cc1ccccc1`, the inhibition is -0.6%.

Turning to `COc1ccc(N(CC(=O)N2CCOCC2)S(=O)(=O)c2ccccc2)cc1Cl`, the inhibition is 1.3%.

As to `COC(=O)c1noc(C)c1-c1ccnn1C(=O)c1ccc(Cl)cc1`, the inhibition is 5%.

In the case of `O=C(NNC(=O)c1ccc(-c2ccccc2)cc1)Nc1ccccc1`, the inhibition was 2.8%.

With `O=C(CNC(=O)c1ccccc1Br)NNC(=O)c1cccs1`, the inhibition is -3.3%.

For the compound `CC(C)c1ccc(CC(=O)N2CCC2(C)C(=O)NS(=O)(=O)c2ccc(C(C)(C)C)cc2)cc1` (stereo unspecified), the inhibition was 1.8%.

`CCN(CC)CCNCC(=O)Nc1ccc(Oc2ccccc2)cc1`: the inhibition was 1.8%.

On to `COc1ccc(OCC(O)CNC(=O)Nc2ccc(Cl)cc2)cc1` (stereo unspecified), for which the inhibition was 6.8%.

For `Nc1ccc(OCC(O)C[n+]2ccc(CCS(=O)(=O)[O-])cc2)cc1` (stereo unspecified), the inhibition is -2.1%.

Regarding `COc1cc(C2C(N3C(=O)c4ccccc4C3=O)C(=O)N2c2ccc(C)c(C)c2)cc(OC)c1OC` (stereo unspecified), the inhibition was 3%.

With `CSCCC1NC(=O)N(CC(=O)Nc2cccc(S(=O)(=O)N3CCCCCC3)c2)C1=O` (stereo unspecified), the inhibition is 1.2%.

As to `CC1(c2ccc3ccccc3c2)NC(=O)N(CC(N)=O)C1=O` (stereo unspecified), the inhibition was 1%.

For `O=C1CSC(=S)N1c1ccc(Cl)c(Cl)c1`, the inhibition was 2.2%.

Take `Cc1cccc(NC(=O)NC2(C)CCS(=O)(=O)C2)c1` (stereo unspecified): the inhibition is -3.1%.

For the compound `O=C(COc1ccc(F)cc1Br)NCC1COc2ccccc2O1` (stereo unspecified), the inhibition was 1.6%.

In the case of `O=c1c2cc(Br)ccc2nc(-c2cccc(Cl)c2)n1O`, the inhibition was 0.6%.

With `CC(C)N1C(=S)SC(C)(C)C1n1oc(=O)n(-c2ccc(Cl)c(Cl)c2)c1=O` (stereo unspecified), the inhibition is 92.3% (active).

As for `Cc1ccc(N(Cc2ccccc2O)C(=O)c2ccccc2F)cc1`, the inhibition is 0.4%.

For the compound `O=C(NCc1ccc(F)cc1)C(c1ccccc1)N(C(=O)c1csnn1)C1CC1` (stereo unspecified), the inhibition was 4.8%.

On to `COc1ccc(C)cc1-n1nnnc1SCC(=O)c1cc(C)n(Cc2ccco2)c1C`, for which the inhibition is -2.3%.

With `Cn1c(SCC(=O)N/N=C/c2ccc(O)c(O)c2)nc2ccccc21`, the inhibition was 2.9%.

As for `CCNCCC(=O)N1c2ccccc2Sc2ccc(NC(=O)OCC)cc21`, the inhibition is 75.6% (active).

For the compound `COc1ccc(S(=O)(=O)N2CCN(CC(=O)NCC3(N4CCOCC4)CCCCC3)CC2)cc1`, the inhibition was 0.2%.

In the case of `COc1ccc(NC(=O)COC(=O)C2COc3ccccc3O2)cc1` (stereo unspecified), the inhibition was -0.6%.

Consider `COc1cccc(C(O)c2nc3ccccc3n2C)c1` (stereo unspecified), for which the inhibition was -0.2%.

On to `Cc1cccc(NC(=S)NCc2ccc3[nH]c4c(c3c2)CCCC4)c1`, for which the inhibition is 1%.

With `c1ccc(-c2cc3c(NCC4COc5ccccc5O4)ncnc3s2)cc1` (stereo unspecified), the inhibition is 91.4% (active).

In the case of `Cc1cc(C)c2c(Cn3ccnc3)cc(=O)oc2c1`, the inhibition was -1.5%.

For `CC1(C(=O)NS(=O)(=O)c2cccc(F)c2)CCN1C(=O)Cc1cc(F)ccc1F` (stereo unspecified), the inhibition is -0.4%.

For the compound `O=C(COC(=O)c1ccc(NS(=O)(=O)c2cccs2)cc1O)Nc1ccc(F)cc1`, the inhibition is 4.7%.

On to `COC(=O)[C@@]12C[C@@H](CC(=O)NCCCCc3ccccc3)C(=O)N(Cc3ccccc3)C1=CCC(C)(C)C2`, for which the inhibition was -0.7%.

Consider `CC(NS(=O)(=O)c1ccc(Cl)cc1)C(=O)Nc1ccc2c(c1)OCCO2` (stereo unspecified), for which the inhibition was -0.3%.

Regarding `COc1ccc(N2CCN(C(=O)CCc3nc(-c4ccc(C)cc4)no3)CC2)cc1`, the inhibition was -0.2%.

As to `COc1ccccc1NC(=O)C1=C(C)Nc2nc3ccccc3n2C1c1cccs1` (stereo unspecified), the inhibition is 0.9%.

On to `CC(C)C[C@H]1CN([C@@H](CC(C)C)CN2CCC[C@@H]2CN2C(=O)C(=O)NC[C@@H]2Cc2ccccc2)C(=O)C(=O)N1CCc1ccccc1`, for which the inhibition is 1.7%.

As for `N#Cc1c(NC(=O)CCCl)sc2c1CCCCC2`, the inhibition is 0.2%.

Take `COc1ccc(C(=O)NCc2nnc(SCC(=O)Nc3cccc(OC)c3)o2)cc1`: the inhibition was -0.9%.

Consider `O=C1NC[C@H](CCCCN2C[C@H](Cc3ccccc3)N(Cc3ccccc3)C(=O)C2=O)N(CCc2ccc(O)cc2)C1=O`, for which the inhibition was -0.9%.

For `COc1ccc(NC(=O)c2cccc(Cl)c2)c[n+]1[O-]`, the inhibition was 1.1%.

Turning to `FC(F)Oc1ccc(NC(=S)NCc2ccco2)cc1Cl`, the inhibition was 86.1% (active).

`CCO[C@H]1OC(C(=O)O)=C[C@@H](C2CCCCC2)[C@@H]1CCCO`: the inhibition was -1.5%.

As to `CCN(CC)C(=O)Oc1ccc(OC(=O)N(CC)CC)cc1`, the inhibition was -0.8%.

As to `O=C(Nc1ccc(F)cc1)C1CCN(C(=O)c2ccc([N+](=O)[O-])cc2)CC1`, the inhibition is 0.6%.

In the case of `CC1(C)C2CCC1(CS(=O)(=O)NCCc1c[nH]c3ccccc13)C(=O)C2` (stereo unspecified), the inhibition is 0.4%.

`CCc1nc2c(OCc3cccc(OC)c3)cccn2c1N(C)C(=O)C(C)C`: the inhibition is -1.6%.

For the compound `CC(=N\NC(=O)c1cc(Br)ccc1O)/C(=N/O)C(=O)Nc1ccccc1`, the inhibition was 76.8% (active).

Consider `CCN(CC(=O)Nc1c(F)cccc1F)C(=O)c1cnc(C)cn1`, for which the inhibition is 1.7%.

As for `Cc1cccc(C(=O)Nc2ccc(Oc3cnccn3)cc2)c1`, the inhibition was 0.7%.

With `O=C(NNc1ccccc1Cl)C(O)(c1cccc(C(F)(F)F)c1)c1cccc(C(F)(F)F)c1`, the inhibition was 90% (active).

Consider `COCCNC(=O)Nc1ccc2nc(-c3ccco3)c(-c3ccco3)nc2c1`, for which the inhibition is 0.5%.

`Cc1ccc(CC(=O)Nc2ccc(S(=O)(=O)N3CCOCC3)cc2)cc1C`: the inhibition was 1%.

With `COc1ccc(N(C)S(=O)(=O)c2ccc3c(c2)CC(C)N3C(=O)C2CC2)c(OC)c1` (stereo unspecified), the inhibition was 0.9%.

Regarding `Cc1cc(C(=O)NC2CCN(Cc3ccccc3)CC2)n[nH]1`, the inhibition was -1.6%.

Turning to `CCN=c1sc(C(=O)Nc2ccccc2)c(C)n1CC`, the inhibition is 4.6%.

As to `O=C(Nc1ccccc1)c1ccccc1NC(=O)C(F)(F)F`, the inhibition was 57.7% (active).

Take `COC(=O)c1nc(NC(=O)c2ccc(F)cc2)n[nH]1`: the inhibition is 11.4%.

For `COc1ccc(C2c3[nH]c4ccccc4c3CCN2CCCn2cccn2)cc1C` (stereo unspecified), the inhibition is -1.1%.

`Cc1ccc(-c2c[n+](=O)c3c(n2[O-])CCC3)cc1`: the inhibition was 0.3%.

Regarding `CN(C)C(CNC(=O)CCCOc1ccccc1)c1ccco1` (stereo unspecified), the inhibition is 1%.

Regarding `CCc1ccc(Nc2n[n+](-c3ccccc3)c(-c3cccc(Cl)c3Cl)s2)cc1`, the inhibition was 57.1% (active).

For the compound `CCCN(CCC)c1c([N+](=O)[O-])c(=O)oc2ccccc12`, the inhibition was -6.7%.

For `CCCN1C2=C(C(=O)CCC2)C(c2ccc(O)c(Br)c2)C2=C1CCCC2=O`, the inhibition is 0.7%.

Take `Cc1cc(C)n(CCNS(=O)(=O)c2ccc(Cl)cc2)n1`: the inhibition was 0%.

With `COc1ccc(C(C)(O)c2nc(-c3cc(F)cc(F)c3)cs2)cc1` (stereo unspecified), the inhibition was 1.2%.

For the compound `Cc1cc(F)ccc1NC(=S)NCCc1ccccc1`, the inhibition was 0%.

Usually inhibition stands for the drop in the measured response relative to a control, in per cent.
